According to the supplement of paper PMC12494721:

Legend:
Conditions in all cases: 20 µM; incubation time: 27 h, anaerobic, 37 °C;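 for the amine columns active = adjusted P below 0.05 in both replicates with a change the same way and a mean fold change under 0.8 or over 1.25; inactive = the rest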
[1] = tested on: Clostridium sporogenes DSM 1664; test: growth (OD595) fold change vs plate DMSO controls (fold change (ratio)); higher = more growth
How it was run: (§1)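 Shaken 96-well cultures in mGAM, grown anaerobically for 27 h at 37 °C, were read at 595 nm. OD came from blank-subtracted readings, corrected for background with 20 µM compound solutions in water and scaled by a calibration factor of 5. Growth is the fold change versus the plate's median DMSO control. Values average 2 biological replicates, and any fold change above 1.5 is NA.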

[2] = tested on: Escherichia coli IAI1; test: as above
How it was run: as §1

[3] = tested on: Klebsiella aerogenes DSM 30053; test: as above
How it was run: as §1

[4] = tested on: Ruminococcus gnavus DSM 108212; test: as above
How it was run: as §1

[5] = tested on: Klebsiella aerogenes DSM 30053; test: fold change of Histamine concentration vs plate DMSO controls (fold change (ratio)); higher = more amine produced, active = hit call of the paper (significant change in both replicates, either direction)
How it was run: (§2)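 Amines were quantified by LC–triple-quadrupole MS in dynamic MRM mode against external calibration curves, with drift correction within each batch. The samples were whole anaerobic mGAM cultures of four gut bacterial strains, grown for 27 h at 37 °C in 80 µL wells and extracted with cold acetonitrile/methanol with 0.1% formic acid, then centrifuged. Values are reported as fold change over DMSO controls on the same plate. The mean of 2 biological replicates is given.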

[6] = tested on: Clostridium sporogenes DSM 1664; test: fold change of Tryptamine concentration vs plate DMSO controls (fold change (ratio)); higher = more amine produced, active = hit call of the paper (significant change in both replicates, either direction)
How it was run: as §2

[7] = tested on: Ruminococcus gnavus DSM 108212; test: as above
How it was run: as §2

[8] = tested on: Escherichia coli IAI1; test: fold change of Putrescine concentration vs plate DMSO controls (fold change (ratio)); higher = more amine produced, active = hit call of the paper (significant change in both replicates, either direction)
How it was run: as §2

[9] = tested on: Klebsiella aerogenes DSM 30053; test: as above
How it was run: as §2

[10] = tested on: Escherichia coli IAI1; test: fold change of Cadaverine concentration vs plate DMSO controls (fold change (ratio)); higher = more amine produced, active = hit call of the paper (significant change in both replicates, either direction)
How it was run: as §2

[11] = tested on: Klebsiella aerogenes DSM 30053; test: as above
How it was run: as §2

[12] = tested on: Ruminococcus gnavus DSM 108212; test: fold change of 2-Phenylethylamine concentration vs plate DMSO controls (fold change (ratio)); higher = more amine produced, active = hit call of the paper (significant change in both replicates, either direction)
How it was run: as §2

| SMILES | growth [1] | growth [2] | growth [3] | growth [4] | fold change of Histamine concentration [5] | fold change of Tryptamine concentration [6] | fold change of Tryptamine concentration [7] | fold change of Putrescine concentration [8] | fold change of Putrescine concentration [9] | fold change of Cadaverine concentration [10] | fold change of Cadaverine concentration [11] | fold change of 2-Phenylethylamine concentration [12] |
| --- | --- | --- | --- | --- | --- | --- | --- | --- | --- | --- | --- | --- |
| Cc1cc(C2CC2)nc(Nc2ccccc2)n1 | 0.944 | 1.01 | 0.977 | 0.987 | 1.04 (inactive) | 0.966 (inactive) | 0.968 (inactive) | 0.975 (inactive) | 0.972 (inactive) | 1.01 (inactive) | 0.99 (inactive) | 1.2 (inactive) |
| Oc1ccc(Cc2ccc(O)cc2)cc1 [Bisphenol F] | 0.945 | 1.12 | 0.989 | 1.03 | 1.06 (inactive) | 1.11 (inactive) | 1.15 (inactive) | 1.04 (inactive) | 0.986 (inactive) | 1.03 (inactive) | 1.09 (inactive) | 1.48 (inactive) |
| O=C(Nc1ccc(F)cc1F)c1cccnc1Oc1cccc(C(F)(F)F)c1 | 0.931 | 1.02 | 1.03 | 0.965 | 1.01 (inactive) | 0.987 (inactive) | 0.983 (inactive) | 1.01 (inactive) | 0.995 (inactive) | 1.03 (inactive) | 0.993 (inactive) | 0.987 (inactive) |
| COC[C@@H](NC(C)=O)C(=O)NCc1ccccc1 [Lacosamide] | 1.07 | 1.01 | 1.06 | 0.96 | 1.08 (inactive) | 1 (inactive) | 1.04 (inactive) | 1.01 (inactive) | 1.02 (inactive) | 1 (inactive) | 1 (inactive) | 1.07 (inactive) |
| N#CC(CCc1ccc(Cl)cc1)(Cn1cncn1)c1ccccc1 (stereo not drawn) | 1.11 | 1.08 | 0.94 | 1.14 | 0.476 (inactive) | 0.979 (inactive) | 1.04 (inactive) | 1.07 (inactive) | 0.482 (inactive) | 0.972 (inactive) | 0.478 (inactive) | 1.08 (inactive) |
| O=[N+]([O-])/N=C1\NCCN1Cc1ccc(Cl)nc1 | 1.04 | 0.975 | 0.996 | 0.979 | 0.986 (inactive) | 1.01 (inactive) | 0.989 (inactive) | 0.964 (inactive) | 0.998 (inactive) | 0.98 (inactive) | 0.998 (inactive) | 1 (inactive) |
| CC(=O)[C@H]1CC[C@H]2[C@@H]3CC[C@H]4C[C@H](O)CC[C@]4(C)[C@H]3C(=O)C[C@]12C [Alfaxalone] | 1.12 | 1.03 | 1.02 | 1.13 | 1.06 (inactive) | 0.957 (inactive) | 0.959 (inactive) | 0.994 (inactive) | 1.06 (inactive) | 1 (inactive) | 1.02 (inactive) | 0.913 (inactive) |
| COc1cc([C@@H]2c3cc4c(cc3[C@H](O)[C@H]3COC(=O)[C@H]23)OCO4)cc(OC)c1OC [Podophyllotoxin] | 1.13 | 1.18 | 1.14 | 0.888 | 0.958 (inactive) | 1.01 (inactive) | 1.03 (inactive) | 1.06 (inactive) | 1.02 (inactive) | 0.931 (inactive) | 1.02 (inactive) | 1.02 (inactive) |
| O=C(O)CNCP(=O)(O)O | 0.851 | 1.02 | 0.976 | 0.965 | 1.03 (inactive) | 0.931 (inactive) | 0.98 (inactive) | 0.961 (inactive) | 1.02 (inactive) | 0.991 (inactive) | 1.03 (inactive) | 0.966 (inactive) |
| CN(C)[C@@H]1C(=O)C(C(N)=O)=C(O)[C@@]2(O)C(=O)C3=C(O)c4c(O)cccc4[C@@](C)(O)[C@H]3[C@H](O)[C@@H]12 [Oxytetracycline dihydrate] | 0.0153 | 0.133 | 0.113 | 0.955 | 0.0509 (active) | 0.0182 (active) | 0.898 (inactive) | 0.279 (active) | 0.46 (active) | 0.113 (active) | 0.413 (active) | 0.92 (inactive) |
| CCCC(C)(COC(N)=O)COC(=O)NC(C)C (stereo not drawn) [Carisoprodol] | 1.03 | 1.01 | 1.01 | 0.919 | 1.03 (inactive) | 1.01 (inactive) | 1.02 (inactive) | 1.02 (inactive) | 1 (inactive) | 1.02 (inactive) | 1 (inactive) | 1.05 (inactive) |
| C[N+](C)(C)CCCCCCCCCC[N+](C)(C)C [Decamethonium bromide] | 0.947 | 0.999 | 1 | 1.01 | 0.907 (inactive) | 1.13 (inactive) | 1.13 (inactive) | 0.923 (inactive) | 0.933 (inactive) | 0.877 (inactive) | 1.08 (inactive) | 1.11 (inactive) |
| CNCC(O)c1ccc(O)cc1 (stereo not drawn) [Synephrine] | 1.04 | 1.09 | 1.01 | 0.887 | 1.02 (inactive) | 0.997 (inactive) | 1.05 (inactive) | 1.11 (inactive) | 0.982 (inactive) | 0.997 (inactive) | 0.989 (inactive) | 1.09 (inactive) |
| CCOP(=S)(OCC)Oc1cc(C)nc(C(C)C)n1 | 0.996 | 1.01 | 0.998 | 1.15 | 1.04 (inactive) | 1.03 (inactive) | 0.997 (inactive) | 1 (inactive) | 1 (inactive) | 1.01 (inactive) | 1 (inactive) | 1 (inactive) |
